Screening data deposited in PubChem BioAssay by National Center for Advancing Translational Sciences (NCATS).
The entries come from a sample that favours hits as a whole.
GALK inhibitor – galactokinase (human) inhibition; P51570; Purified GALK, Kinase-Glo residual ATP luminescence; Potency, µM (highest dose often 57.5 µM), for inactives: top-dose activity change, negative = inhibition, most hits filed as inhibitors; 270,000 tested, 0.007% active; also: % is scaled to controls: 0 for no effect and ±100 for the full control effect
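Quantitative HTS: GALK 5 nM, ATP 35 uM, galactose 100 uM, 1 h room temperature, then luciferase-based ATP detection.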
ClpP mod – qHTS Assay for Activators of ClpP. ATP-dependent Clp protease proteolytic subunit (Bacillus subtilis (strain 168)), P80244. purified B. subtilis ClpP, FRET peptide cleavage, 20 min. Potency, µM (series often up to 57.5 µM), for inactives: at the highest dose activity change, negative = active. 340,000 tested, 1.9% active. AID 651965, 2013; active = well fitted falling curve with a large enough effect; inconclusive = small, poorly fitted or top-dose-only effect; inactive = no such curve, though single readings can be large or run the other way; also: the source files actives as falling curves though it sought activators and does not explain the sign; nearly all actives have a fitted effect of over 65% in size
Target sequence (P80244 whole entry, looked up): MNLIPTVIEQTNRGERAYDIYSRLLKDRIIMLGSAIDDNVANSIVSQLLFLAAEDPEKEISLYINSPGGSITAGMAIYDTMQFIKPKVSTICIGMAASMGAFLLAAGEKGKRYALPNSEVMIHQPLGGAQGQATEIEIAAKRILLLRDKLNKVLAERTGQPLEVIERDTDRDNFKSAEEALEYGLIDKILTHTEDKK
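Buffer: 100 mM Tris/HCl pH8, 100 mM KCl, 0.05% low protease BSA, 2.5% glycerol, 0.01% Tween-20. ClpP 10 microg/mL final; 20 min RT; delta FRET normalized to ADEP and DMSO controls.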
Eya2 inh – inhibitors of human Eya2 phosphatase activity; recombinant Eya2, OMFP fluorescence dephosphorylation (OMFP is methylfluorescein phosphate); Potency, µM (highest dose often 76.9 µM), inactives show at the top dose activity, negative = inhibition, usual class: inhibitors; 330,000 tested, 0.006% active; O00167; AID 488837; also: % is scaled to controls: 0 for no effect and ±100 for the full control effect
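Eya2 protein (added as 0.2 uM solution) was preincubated with compound for 10 min at ambient temperature in 50 mM HEPES pH 7.5, 50 mM NaCl, 5 uM MgCl2, 0.05% BSA, 1 mM DTT. OMFP (added at 50 uM) then reacted 10 min; fluorescence read at 485/525 nm.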
USP2a block – USP2a (human) protease inhibition | Potency, µM (series often up to 38.3 µM), for inactives: at the highest dose activity change, negative = inhibition, most hits filed as inhibitors | 330,000 tested, 0.01% active | USP2 core, Ub-CHOP2 coupled fluorogenic reporter, 485/531;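 also: plate controls were DMSO wells for no effect and full inhibition by NEM control for full effect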
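Deubiquitinase activity read as fluorescence (485/531 nm) after Ub-CHOP2 cleavage activates the enterokinase reporter on its substrate; USP2 core 10nM, Ub-CHOP2 and substrate 25nM each, 30min compound preincubation then 60min RT; data normalized to NEM, curves fitted.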
* hit, by the source's call; ? = inconclusive; · = no result given. Unless noted, calls follow the shape of the dose curve; as a rule, active = well fitted inhibition curve with a large enough effect; inconclusive = small, poorly fitted or top-dose-only effect, or effect the other way; inactive = flat fitted curve, though single readings scatter. Potency is read from the fitted curve at half-maximal effect.

SMILES	GALK inhibitor	ClpP mod	Eya2 inh	USP2a block
COc1ccc(Cn2c(-c3ccc(OC)cc3)n[nH]c2=S)cc1	-1%	·	0%	1%
COc1ccc(C(=O)NCc2nnc(SCC(=O)N3CCCCC3)o2)cc1OC	2%	1%	3%	5%
Cc1nc(N2CCN(S(=O)(=O)c3ccccc3)CC2)c2cc(-c3ccccc3)sc2n1	-1%	28µM*	-44%	7%
COc1ccc(N2C(=O)N3[C@@H]4c5ccccc5OC[C@@H]4[C@@H](c4ccccc4)[C@@]3(C)C2=O)cc1	·	-2%	-24%	-1%
Cc1ccc(/C=C/c2nnc(-c3cccc(C)c3)o2)cc1	1%	32µM*	-4%	0%
CC(C)(C)c1ccc(OCC(=O)Nc2ccc(-c3nc4cccnc4o3)cc2)cc1	2%	13µM*	·	·
COC(=O)c1ccc(COc2ccc(C)c(C)c2)o1	2%	-2%	7%	9%
CCOc1nc(-c2ccc(C)cc2)ccc1-c1noc(COC)n1	-6%	32µM*	-8%	0%
CC(=O)Nc1ccc(S(=O)(=O)NC(CC(=O)N(C)Cc2ccccc2)C(C)C)cc1 (stereo not given)	1%	14µM*	-3%	4%
CCc1ccc(C(=O)COC(=O)CNC(=O)c2ccc(Br)o2)cc1	-5%	0%	0%	0%
[2H]C(CCOS(N)(=O)=O)c1ccc(C(C)(C)C)cc1 (stereo not given)	·	1%	-4%	2%
Fc1ccccc1-c1nc(N2CCCCC2)c2ccccc2n1	0%	-10%	-5%	5%
CCCCN1c2ccccc2N(CCCO)c2cc(C)nnc21	-2%	-20%	0%	1%
CCn1c(SCC(=O)c2c[nH]c3ccccc23)nc2cc(S(=O)(=O)N3CCOCC3)ccc21	-1%	28µM*	0%	2%
COc1ccc(-c2ccc([C@H]3[C@H]4C=CC[C@@H](C)[C@@H]4C(=O)N3Cc3ccccc3)c(F)c2)cc1	4%	20µM*	-11%	5%
O=C(Nc1ccc(-c2cn3c(n2)SCC3)cc1)c1ccc2c(c1)OCO2	5%	1%	10%	-1%
O=C(O)c1ccc(CNc2ccccc2C(=O)O)cc1	1%	32µM*	-7%	2%
Cc1ccc(S(=O)(=O)c2c(N)n(Cc3ccco3)c3nc4ccccc4nc23)cc1C	-1%	11µM*	-3%	23%
COCCCNC(=O)c1ccc2nc3ccccc3c(=O)n2c1	0%	16µM*	4%	-1%
CC1Cc2ccccc2N1Cc1nc2cc(Cl)ccc2c(=O)[nH]1 (stereo not given)	1%	13µM*	14%	4%
Nc1c(C(=O)Nc2ccccc2)sc2nc(N3CCOCC3)c3c(c12)CCCC3	·	5%	·	·
CCOC(=O)C(C)Sc1nc(-c2cccs2)ccc1C#N (stereo not given)	-1%	13µM*	-20%	-4%
CCCCCN(C(=O)CCC(=O)OCC(=O)N1CCCCC1)c1c(N)n(CCCC)c(=O)[nH]c1=O	-3%	3%	-7%	2%
COc1cccc(NC(=O)CN(C)C(=O)c2cc(CN3C(=O)c4ccccc4C3=O)ccc2OC)c1	·	0%	·	·
Cc1ccc(-c2cc3nc(C)cc(NCc4ccco4)n3n2)cc1	3%	28µM*	-15%	-2%
SMILES	GALK inhibitor	ClpP mod	Eya2 inh	USP2a block
N#Cc1c(N)nc2c(c1-c1cccs1)CCCC2	-3%	-19%	-16%	0%
Cc1ccc(N2C(=O)CC(NNc3nc4ccccc4s3)C2=O)cc1C (stereo not given)	-4%	13µM*	0%	0%
c1ccc(-c2oc3ncnc(NCCN4CCOCC4)c3c2-c2ccccc2)cc1	0%	16µM*	-37%	-11%
Cc1nnc(SCC(=O)Nc2ccc(Br)cc2)n(N)c1=O	3%	-6%	-8%	4%
O=C1c2ccccc2NC(c2cccc(Cl)c2)N1N=C1CCCCCC1 (stereo not given)	·	20µM*	-7%	0%
CCN1CCN(c2cc(C)c3cc(NC(=O)c4cncc(Br)c4)ccc3n2)CC1	0%	20µM*	-20%	-3%
CC(C)NC(=O)c1cnc2sc(N3CCCCCC3)nn2c1=O	·	16µM*	·	·
CCN(C(=O)COc1cc(OC)ccc1C(C)=O)C1CCS(=O)(=O)C1 (stereo not given)	·	2%	-10%	1%
Cc1cc(=O)[nH]c2ccc([N+](=O)[O-])cc12	·	-1%	·	·
CC1=C(C(=O)N2CCOCC2)C(c2ccc(-c3ccccc3)cc2)NC(=S)N1 (stereo not given)	-2%	28µM*	-4%	7%
COc1ccc(C(=O)Oc2ccc(C3NC(=O)c4c(sc5c4CCN(C)C5)N3)cc2OC)cc1 (stereo not given)	·	18µM*	·	·
CCOC(=O)c1ccccc1NC(=O)c1c(-c2ccccc2)noc1C	·	-17%	·	·
O=C(C[n+]1cccc2ccccc21)c1ccccc1	2%	-12%	5%	2%
